# From publication PMC8384837, “Expanding the binding specificity for RNA recognition by a PUF domain”
# Legend:
# Experiment in all cases: yeast three-hybrid, YBZ-1, SC-Leu-His + 0.5 mM 3-AT, 4 days
# Details in all cases: tags: N-Gal4 AD-HA kept; label: inside an RPR1-promoter hybrid RNA with tandem MS2 sites; ssRNA
# [1] = target: PUM1 PUF domain R5-DQQ (Homo sapiens, UniProt Q14671 828-1176, C1007D;R1008Q)
# Procedure, shortened: (§1)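 Repeat regions from input (SC-Leu) and selection (SC-Leu-His + 0.5 mM 3-AT) plates were PCR-amplified and Illumina-sequenced after four days of growth. The cells were strain YBZ-1 with a LexA–MS2 coat fusion and a HIS3 reporter, co-expressing Pumilio-1 PUF domain libraries and matching RNA elements from a centromeric plasmid. The interaction score is the log change in variant frequency from input to selection, taken in log2 with a pseudocount of 1 for absent variants.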
# [2] = target: PUM1 PUF domain R5-NCR (Homo sapiens, UniProt Q14671 828-1176, C1007N;R1008C;Q1011R)
# Procedure, shortened: as §1
# [3] = target: PUM1 PUF domain R4-GNS (Homo sapiens, UniProt Q14671 828-1176, N971G;H972N;Q975S)
# Procedure, shortened: as §1
# [4] = target: PUM1 PUF domain R5-MHM (Homo sapiens, UniProt Q14671 828-1176, C1007M;R1008H;Q1011M)
# Procedure, shortened: as §1
# [5] = target: PUM1 PUF domain R3-FRP (Homo sapiens, UniProt Q14671 828-1176, C935F;Q939P)
# Procedure, shortened: as §1
# [6] = target: T1, PUM1 PUF domain R6-RWV (Homo sapiens, UniProt Q14671 828-1176, N1043R;Y1044W;Q1047V)
# T1 sequence: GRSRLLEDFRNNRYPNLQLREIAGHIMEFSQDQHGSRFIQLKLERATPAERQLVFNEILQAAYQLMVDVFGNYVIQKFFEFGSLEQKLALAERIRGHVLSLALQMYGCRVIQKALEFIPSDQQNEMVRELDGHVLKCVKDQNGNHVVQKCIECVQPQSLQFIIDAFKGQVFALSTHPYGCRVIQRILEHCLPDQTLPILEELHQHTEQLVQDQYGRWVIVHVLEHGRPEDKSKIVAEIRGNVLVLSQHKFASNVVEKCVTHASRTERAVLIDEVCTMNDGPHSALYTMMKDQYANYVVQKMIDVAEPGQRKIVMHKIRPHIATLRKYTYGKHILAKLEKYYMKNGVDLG
# Procedure, shortened: as §1
# [7] = target: PUM1 PUF domain R7-LTC (Homo sapiens, UniProt Q14671 828-1176, S1079L;N1080T;E1083C)
# Procedure, shortened: as §1
# [8] = target: PUM1 PUF domain R7-RPQ (Homo sapiens, UniProt Q14671 828-1176, S1079R;N1080P;E1083Q)
# Procedure, shortened: as §1
# [9] = target: PUM1 PUF domain R1-GGE (Homo sapiens, UniProt Q14671 828-1176, S863G;R864G;Q867E)
# Procedure, shortened: as §1
# [10] = target: PUM1 PUF domain R7-KYW (Homo sapiens, UniProt Q14671 828-1176, S1079K;N1080Y;E1083W)
# Procedure, shortened: as §1
# [11] = target: PUM1 PUF domain R3-RSH (Homo sapiens, UniProt Q14671 828-1176, C935R;R936S;Q939H)
# Procedure, shortened: as §1
# [12] = target: PUM1 PUF domain R2-RKA (Homo sapiens, UniProt Q14671 828-1176, N899R;Y900K;Q903A)
# Procedure, shortened: as §1
# [13] = target: PUM1 PUF domain R4-EPG (Homo sapiens, UniProt Q14671 828-1176, N971E;H972P;Q975G)
# Procedure, shortened: as §1
# [14] = target: PUM1 PUF domain R8-KRL (Homo sapiens, UniProt Q14671 828-1176, N1122K;Y1123R;Q1126L)
# Procedure, shortened: as §1
# [15] = target: PUM1 PUF domain R4-NRM (Homo sapiens, UniProt Q14671 828-1176, H972R;Q975M)
# Procedure, shortened: as §1
# [16] = target: PUM1 PUF domain R8-QWR (Homo sapiens, UniProt Q14671 828-1176, N1122Q;Y1123W;Q1126R)
# Procedure, shortened: as §1
# [17] = target: PUM1 PUF domain R4-RHA (Homo sapiens, UniProt Q14671 828-1176, N971R;Q975A)
# Procedure, shortened: as §1
# [18] = target: PUM1 PUF domain R5-RYW (Homo sapiens, UniProt Q14671 828-1176, C1007R;R1008Y;Q1011W)
# Procedure, shortened: as §1
# [19] = target: PUM1 PUF domain R8-RWN (Homo sapiens, UniProt Q14671 828-1176, N1122R;Y1123W;Q1126N)
# Procedure, shortened: as §1
# [20] = target: PUM1 PUF domain R4-VRG (Homo sapiens, UniProt Q14671 828-1176, N971V;H972R;Q975G)
# Procedure, shortened: as §1
sequence,measurement,setting,value
GGCUAGAACUAGUGGAUCCCCCGGCGCCCGGCGGCUCGAGCCCGGGUAAGUGUCAAUAGUCUGCAUGCCGCCGGGCGCCAUGCCUGCAGGUCGACUCUAGAAAACAUG,binding signal,[1],5.11 log2 enrichment (interaction score)
same,binding signal,[2],1.7 log2 enrichment (interaction score)
GGCUAGAACUAGUGGAUCCCCCGGCGCCCGGCGGCUCGAGCCCGGGUAAGUGUACAUAGUCUGCAUGCCGCCGGGCGCCAUGCCUGCAGGUCGACUCUAGAAAACAUG,binding signal,[3],2.01 log2 enrichment (interaction score)
GGCUAGAACUAGUGGAUCCCCCGGCGCCCGGCGGCUCGAGCCCGGGUAAGUGUGAAUAGUCUGCAUGCCGCCGGGCGCCAUGCCUGCAGGUCGACUCUAGAAAACAUG,binding signal,[4],2.99 log2 enrichment (interaction score)
GGCUAGAACUAGUGGAUCCCCCGGCGCCCGGCGGCUCGAGCCCGGGUAAGUGUAAGUAGUCUGCAUGCCGCCGGGCGCCAUGCCUGCAGGUCGACUCUAGAAAACAUG,binding signal,[5],2.47 log2 enrichment (interaction score)
GGCUAGAACUAGUGGAUCCCCCGGCGCCCGGCGGCUCGAGCCCGGGUAAGUGAAAAUAGUCUGCAUGCCGCCGGGCGCCAUGCCUGCAGGUCGACUCUAGAAAACAUG,binding signal,[6],2.99 log2 enrichment (interaction score)
GGCUAGAACUAGUGGAUCCCCCGGCGCCCGGCGGCUCGAGCCCGGGUAAGUUUAAAUAGUCUGCAUGCCGCCGGGCGCCAUGCCUGCAGGUCGACUCUAGAAAACAUG,binding signal,[7],3.36 log2 enrichment (interaction score)
same,binding signal,[8],5.16 log2 enrichment (interaction score)
GGCUAGAACUAGUGGAUCCCCCGGCGCCCGGCGGCUCGAGCCCGGGUAAGUGUAAAUGGUCUGCAUGCCGCCGGGCGCCAUGCCUGCAGGUCGACUCUAGAAAACAUG,binding signal,[9],2.22 log2 enrichment (interaction score)
GGCUAGAACUAGUGGAUCCCCCGGCGCCCGGCGGCUCGAGCCCGGGUAAGUCUAAAUAGUCUGCAUGCCGCCGGGCGCCAUGCCUGCAGGUCGACUCUAGAAAACAUG,binding signal,[10],3.27 log2 enrichment (interaction score)
same,binding signal,[8],2.7 log2 enrichment (interaction score)
GGCUAGAACUAGUGGAUCCCCCGGCGCCCGGCGGCUCGAGCCCGGGUAAGUGUAAUUAGUCUGCAUGCCGCCGGGCGCCAUGCCUGCAGGUCGACUCUAGAAAACAUG,binding signal,[11],3.41 log2 enrichment (interaction score)
GGCUAGAACUAGUGGAUCCCCCGGCGCCCGGCGGCUCGAGCCCGGGUAAGUGUAAAGAGUCUGCAUGCCGCCGGGCGCCAUGCCUGCAGGUCGACUCUAGAAAACAUG,binding signal,[12],7.14 log2 enrichment (interaction score)
GGCUAGAACUAGUGGAUCCCCCGGCGCCCGGCGGCUCGAGCCCGGGUAAGUGUAUAUAGUCUGCAUGCCGCCGGGCGCCAUGCCUGCAGGUCGACUCUAGAAAACAUG,binding signal,[13],2.97 log2 enrichment (interaction score)
same,binding signal,[3],4.46 log2 enrichment (interaction score)
GGCUAGAACUAGUGGAUCCCCCGGCGCCCGGCGGCUCGAGCCCGGGUAAGUGUAAAUAGUCUGCAUGCCGCCGGGCGCCAUGCCUGCAGGUCGACUCUAGAAAACAUG,binding signal,[14],1.26 log2 enrichment (interaction score)
same,binding signal,[15],3.21 log2 enrichment (interaction score)
same,binding signal,[16],4.74 log2 enrichment (interaction score)
same,binding signal,[17],3.02 log2 enrichment (interaction score)
same,binding signal,[18],2.33 log2 enrichment (interaction score)
same,binding signal,[1],2.81 log2 enrichment (interaction score)
same,binding signal,[19],4.57 log2 enrichment (interaction score)
same,binding signal,[13],1.2 log2 enrichment (interaction score)
same,binding signal,[3],2.34 log2 enrichment (interaction score)
same,binding signal,[20],4.34 log2 enrichment (interaction score)
same,binding signal,[6],5.13 log2 enrichment (interaction score)
GGCUAGAACUAGUGGAUCCCCCGGCGCCCGGCGGCUCGAGCCCGGGUAAGCGUAAAUAGUCUGCAUGCCGCCGGGCGCCAUGCCUGCAGGUCGACUCUAGAAAACAUG,binding signal,[14],3.37 log2 enrichment (interaction score)
same,binding signal,[16],5.32 log2 enrichment (interaction score)
same,binding signal,[19],0.65 log2 enrichment (interaction score)
GGCUAGAACUAGUGGAUCCCCCGGCGCCCGGCGGCUCGAGCCCGGGUAAGUGUUAAUAGUCUGCAUGCCGCCGGGCGCCAUGCCUGCAGGUCGACUCUAGAAAACAUG,binding signal,[18],3.92 log2 enrichment (interaction score)
same,binding signal,[2],4.23 log2 enrichment (interaction score)
